Experiment [1] is described as follows: ATG_CRE_CIS: Attagene CIS-FACTORIAL HepG2 Assay for human cAMP Responsive Element (CRE) binding protein 3 (AID 2282926). Conditions: HepG2 CRE cis-reporter, Attagene multiplexed mRNA; actives raise or lower the signal. The essentials: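 We dosed HepG2 cells bearing multiple cis-promoter reporter units for 24 h and measured reporter mRNA by RT-PCR with capillary electrophoresis detection. Bidirectional concentration-response fitting used DMSO as negative control.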

Experiment [2] addresses CCAAT/enhancer-binding protein beta (Homo sapiens) (UniProt P17676). Nature of the experiment: ATG_C_EBP_CIS: Attagene CIS-FACTORIAL HepG2 Assay for human CCAAT/Enhancer Binding Protein (C/EBP) beta (AID 2282927). As to conditions: HepG2 Attagene cis-factorial transcription factor reporter; actives raise or lower the signal. The essentials: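 Changes in reporter mRNA, rather than exogenous chimeric receptor activity, reflect native C/EBP signalling in transfected HepG2 cells dosed for 24 h; transcripts are detected by RT-PCR and capillary electrophoresis.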

Experiment [3] in a line: ATG_CMV_CIS: Attagene CIS-FACTORIAL HepG2 Assay for human CMV (Internal Marker) (AID 2282928).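 Also: endpoint acts as a background internal control marker rather than a target.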 Conditions: HepG2 CMV promoter reporter, transcription factor profiling; actives raise or lower the signal. The essentials: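 Endogenous transcription factor activity read in HepG2 via transfected cis-promoter reporter units. After 24 h dosing, reporter mRNA measured by RT-PCR/capillary electrophoresis; gain or loss of signal fit relative to DMSO.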

Experiment [4] is described as follows: ATG_DR4_LXR_CIS: Attagene CIS-FACTORIAL HepG2 Assay for human Liver X Receptor (LXR), DR4 submotif (AID 2282929). As to conditions: HepG2 Attagene DR4 cis-reporter, mRNA transcription; actives raise or lower the signal. The essentials: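 HepG2, transient MRTU transfection, cis-element (DR4) promoter; 24 h compound exposure; total RNA → oligo(dT) RT → PCR → 6-FAM primer extension → HpaI cut → CE. Gain/loss vs DMSO, bidirectional fit.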

The target of experiment [5] is Aryl hydrocarbon receptor (Homo sapiens) (UniProt P35869). Nature of the experiment: ATG_Ahr_CIS: Attagene CIS-FACTORIAL HepG2 Assay for human Aryl Hydrocarbon Receptor (Ahr) (AID 2282930). Conditions: HepG2 AhR cis-factorial reporter transcription; actives raise or lower the signal. The essentials: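 HepG2, transient MRTU (cis) transfection, 24 h exposure. RNA → cDNA → PCR → 6-FAM primer extension → HpaI 2 h 37 C → CE. Fit: bidirectional, DMSO baseline.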
Sequence of Aryl hydrocarbon receptor (Homo sapiens) (P35869 whole entry, looked up): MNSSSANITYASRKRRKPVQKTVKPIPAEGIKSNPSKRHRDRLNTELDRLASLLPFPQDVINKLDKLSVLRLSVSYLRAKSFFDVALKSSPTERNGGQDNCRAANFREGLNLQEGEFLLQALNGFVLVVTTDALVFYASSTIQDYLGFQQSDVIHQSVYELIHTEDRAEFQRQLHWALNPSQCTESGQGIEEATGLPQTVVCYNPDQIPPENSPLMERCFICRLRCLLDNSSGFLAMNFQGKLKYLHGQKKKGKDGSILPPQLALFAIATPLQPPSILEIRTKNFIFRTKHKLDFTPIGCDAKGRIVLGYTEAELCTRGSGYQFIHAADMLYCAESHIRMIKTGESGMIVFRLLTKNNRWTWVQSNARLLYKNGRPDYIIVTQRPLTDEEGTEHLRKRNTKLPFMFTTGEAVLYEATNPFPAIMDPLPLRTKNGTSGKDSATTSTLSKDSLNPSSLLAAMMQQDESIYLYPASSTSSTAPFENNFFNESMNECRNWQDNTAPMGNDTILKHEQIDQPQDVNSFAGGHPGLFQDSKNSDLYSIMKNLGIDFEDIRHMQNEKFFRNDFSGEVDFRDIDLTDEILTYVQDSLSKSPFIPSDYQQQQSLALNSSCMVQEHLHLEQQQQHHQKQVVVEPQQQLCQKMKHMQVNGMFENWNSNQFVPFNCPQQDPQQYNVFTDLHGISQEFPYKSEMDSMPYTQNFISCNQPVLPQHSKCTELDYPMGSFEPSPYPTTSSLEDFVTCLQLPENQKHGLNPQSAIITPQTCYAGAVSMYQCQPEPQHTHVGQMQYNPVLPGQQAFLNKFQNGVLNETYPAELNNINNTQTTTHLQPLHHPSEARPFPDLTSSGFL

A short description of experiment [6]: ATG_AP_1_CIS: Attagene CIS-FACTORIAL HepG2 Assay for human Activator Protein 1 (AP-1) (AID 2282931). As to conditions: HepG2 Attagene cis-factorial AP-1 reporter mRNA; actives raise or lower the signal. The essentials:
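Transient MRTU transfection of HepG2 → 24 h chemical treatment → RNA isolation, RT-PCR, 6-FAM labelling, HpaI digest → capillary electrophoresis. Fit: bidirectional, DMSO negative control.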

The nature of experiment [7]: ATG_AP_2_CIS: Attagene CIS-FACTORIAL HepG2 Assay for human Activator Protein 2 (AP-2) (AID 2282932). As to conditions: HepG2 AP-2 cis-reporter, Attagene transcription factor profiling; actives raise or lower the signal. The essentials:
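Step one: transient transfection of HepG2 with reporter transcription units. Step two: 24 h chemical exposure. Step three: RNA extraction, RT-PCR, labelled fragment analysis by capillary electrophoresis; DMSO serves as baseline.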

Experiment [8] concerns the target Transcription factor E2F1 (Homo sapiens) (UniProt Q01094). Put plainly: ATG_E2F_CIS: Attagene CIS-FACTORIAL HepG2 Assay for human E2F Transcription Factor 1 (AID 2282935). Conditions: HepG2 Attagene cis-reporter, E2F reporter RNA transcripts; actives raise or lower the signal. The essentials:
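Total RNA from 24 h-treated, reporter-transfected HepG2 cells undergoes DNase I treatment, oligo(dT) reverse transcription, PCR and 6-FAM primer extension before capillary electrophoresis.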

Experiment [9] can be described thus: ATG_E_Box_CIS: Attagene CIS-FACTORIAL HepG2 Assay for human Enhancer Box (E-box) (AID 2282936). Conditions: HepG2 E-box cis-reporter transcription, actives raise or lower the signal. The essentials:
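DMSO served as negative control and baseline for bidirectional fitting. Human hepatoma HepG2 cells, transiently transfected with cis-reporter constructs, were dosed 24 h; reporter mRNA read by RT-PCR and capillary electrophoresis.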

A short description of experiment [10]: ATG_M_61_CIS: Attagene CIS-FACTORIAL HepG2 Assay for M61 Transcription Factor (Internal Marker) (AID 2282937). As to conditions: HepG2 Attagene CIS-FACTORIAL M61 internal marker reporter; actives raise or lower the signal. The essentials:
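Human liver HepG2, transient MRTU transfection (cis promoter elements), 24 h compound. Total RNA → oligo(dT) RT → PCR → FAM label → HpaI → CE. Internal background marker; bidirectional fitting, DMSO = baseline.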

The nature of experiment [11]: ATG_EGR_CIS: Attagene CIS-FACTORIAL HepG2 Assay for human Early Growth Response 1 (EGR1) (AID 2282938). Conditions: HepG2 Attagene CIS-FACTORIAL EGR reporter mRNA; actives raise or lower the signal. The essentials: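 Transient transfection of human HepG2 with multiple cis-regulated reporter units, chemical exposure 24 h, total RNA isolated. Reverse transcription, PCR, fluorescent labelling and capillary electrophoresis quantify reporter transcripts; activity fitted bidirectionally against DMSO.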

A short description of experiment [12]: ATG_M_19_CIS: Attagene CIS-FACTORIAL HepG2 Assay for M19 Transcription Factor (Internal Marker) (AID 2282939). As to conditions: HepG2 Attagene CIS-FACTORIAL M19 internal marker reporter; actives raise or lower the signal. The essentials: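 HepG2, MRTU transient transfection, 24 h dosing. Total RNA → RT-PCR → 6-FAM primer extension → HpaI digest → CE fluorescence. Bidirectional curve fit, DMSO negative control.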

The nature of experiment [13]: ATG_ERE_CIS: Attagene CIS-FACTORIAL HepG2 Assay for Estrogen Response Element (ERE) (AID 2282940). Conditions: HepG2 ERE cis-reporter, Attagene RNA transcript; actives raise or lower the signal. The essentials:
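After a 24 h chemical treatment, RNA from reporter-transfected HepG2 cells is reverse-transcribed, PCR-amplified and fluorescently labelled. Fragments separated by capillary electrophoresis give reporter signal; DMSO serves as negative control.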

A short description of experiment [14]: ATG_Ets_CIS: Attagene CIS-FACTORIAL HepG2 Assay for human Erythroblast Transformation Specific (ETS) (AID 2282941). As to conditions: HepG2 ETS cis-reporter transcription, actives raise or lower the signal. The essentials:
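Steps: transfect HepG2 with multiple reporter units; treat compound 24 h; isolate RNA, DNase-treat, reverse-transcribe; PCR-amplify, label with 6-FAM, digest with HpaI; separate by capillary electrophoresis. Activity fitted both directions versus DMSO.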

The target of experiment [15] is Hepatocyte nuclear factor 3-beta (Homo sapiens) (UniProt Q9Y261). Nature of the experiment: ATG_FoxA2_CIS: Attagene CIS-FACTORIAL HepG2 Assay for human Forkhead box A2 (FOXA2) (AID 2282942). As to conditions: HepG2 cis-reporter transcription factor activity, 24 h; actives raise or lower the signal. The essentials: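 Transient MRTU transfection of HepG2 liver cells; 24 h treatment; total RNA → oligo(dT) RT → PCR → FAM primer extension → HpaI cut → CE. Bidirectional fit vs DMSO.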
Sequence of Hepatocyte nuclear factor 3-beta (Homo sapiens) (Q9Y261 whole entry, looked up): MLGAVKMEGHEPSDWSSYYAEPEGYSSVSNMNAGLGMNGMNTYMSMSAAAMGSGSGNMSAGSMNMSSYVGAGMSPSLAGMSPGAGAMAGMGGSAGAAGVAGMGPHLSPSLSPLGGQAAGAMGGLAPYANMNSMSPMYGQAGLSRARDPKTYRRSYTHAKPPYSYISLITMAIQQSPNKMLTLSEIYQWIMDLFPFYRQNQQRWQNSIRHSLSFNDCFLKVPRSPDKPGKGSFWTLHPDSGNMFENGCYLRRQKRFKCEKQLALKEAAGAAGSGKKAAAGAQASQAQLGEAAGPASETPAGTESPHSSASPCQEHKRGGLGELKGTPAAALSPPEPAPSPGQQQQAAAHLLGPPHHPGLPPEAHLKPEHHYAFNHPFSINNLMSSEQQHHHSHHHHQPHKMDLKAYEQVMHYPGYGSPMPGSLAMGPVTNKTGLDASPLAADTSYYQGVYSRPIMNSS

Experiment [16] in a line: ATG_FoxO_CIS: Attagene CIS-FACTORIAL HepG2 Assay for human Forkhead box O (FoxO) (AID 2282943). As to conditions: HepG2 Attagene cis-reporter, FoxO element, mRNA; actives raise or lower the signal. The essentials: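 Human hepatoma HepG2 cells carry transiently introduced reporter transcription units controlled by cis promoter elements. Chemical treatment lasted 24 h, and mRNA signal was compared with DMSO.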

Experiment [17] in a line: ATG_GATA_CIS: Attagene CIS-FACTORIAL HepG2 Assay for human GATA Binding Protein (AID 2282944). As to conditions: HepG2 GATA cis-element reporter, Attagene multiplex mRNA; actives raise or lower the signal. The essentials:
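Cells: HepG2, transiently transfected with cis-regulated reporter transcription units. Exposure: 24 h. Detection: RT-PCR plus capillary electrophoresis of FAM-labeled fragments. Analysis: bidirectional, DMSO as baseline.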

Experiment [18] in a line: ATG_GLI_CIS: Attagene CIS-FACTORIAL HepG2 Assay for human Zinc Finger Protein GLI1 (AID 2282945). Conditions: HepG2, Attagene cis-factorial reporter mRNA, GLI element; actives raise or lower the signal. The essentials: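 Bidirectional curve fits relative to DMSO, using reporter mRNA levels from RT-PCR plus capillary electrophoresis. Cells were HepG2 transiently carrying cis-regulated reporter constructs, harvested 24 h after dosing.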

Experiment [19] can be described thus: ATG_BRE_CIS: Attagene CIS-FACTORIAL HepG2 Assay for human Bone Morphogenetic Protein (BMP) Response Element (BRE) (AID 2282933). Conditions: HepG2 BMP response element reporter, Attagene transcription factor profiling; actives raise or lower the signal. The essentials:
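Fluorescence-labelled reporter cDNA fragments, separated by capillary electrophoresis, gave the signal for this component of a 52-readout multiplex. HepG2 cells were transfected, exposed to chemicals for 24 h, and compared with DMSO using bidirectional fitting.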

The target of experiment [20] is Retinoic acid receptor alpha (Homo sapiens) (UniProt P10276). Nature of the experiment: ATG_DR5_RAR_CIS: Attagene CIS-FACTORIAL HepG2 Assay for human Retinoic Acid Receptor Alpha (RARE), DR5 submotif (AID 2282934). As to conditions: HepG2 Attagene cis-factorial RARE DR5 reporter, mRNA; actives raise or lower the signal. The essentials: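 HepG2, transient cis-reporter transfection, 24 h exposure. mRNA readout: RT-PCR, FAM label, HpaI cut, capillary electrophoresis. DMSO baseline, gain/loss fitting.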
Sequence of Retinoic acid receptor alpha (Homo sapiens) (P10276 whole entry, looked up): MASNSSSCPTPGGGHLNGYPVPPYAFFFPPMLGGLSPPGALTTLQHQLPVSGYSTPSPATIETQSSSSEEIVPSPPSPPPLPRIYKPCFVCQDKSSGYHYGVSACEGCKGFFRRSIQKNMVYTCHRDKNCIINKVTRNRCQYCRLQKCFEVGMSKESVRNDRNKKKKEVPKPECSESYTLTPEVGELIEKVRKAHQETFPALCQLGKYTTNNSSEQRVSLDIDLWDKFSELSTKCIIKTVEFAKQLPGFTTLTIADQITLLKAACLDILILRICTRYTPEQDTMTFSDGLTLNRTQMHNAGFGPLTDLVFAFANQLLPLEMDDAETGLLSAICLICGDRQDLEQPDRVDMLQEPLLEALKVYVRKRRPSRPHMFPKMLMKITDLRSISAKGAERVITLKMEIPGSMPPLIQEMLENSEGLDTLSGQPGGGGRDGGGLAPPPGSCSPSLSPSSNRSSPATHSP

The source made the active and inactive calls. The calls were made as follows: active = hit-call score of the fitted dose curve at least 0.9, where 1 is the maximum; inactive = score below 0.9.

Sequence of Transcription factor E2F1 (Homo sapiens) (Q01094 whole entry, looked up): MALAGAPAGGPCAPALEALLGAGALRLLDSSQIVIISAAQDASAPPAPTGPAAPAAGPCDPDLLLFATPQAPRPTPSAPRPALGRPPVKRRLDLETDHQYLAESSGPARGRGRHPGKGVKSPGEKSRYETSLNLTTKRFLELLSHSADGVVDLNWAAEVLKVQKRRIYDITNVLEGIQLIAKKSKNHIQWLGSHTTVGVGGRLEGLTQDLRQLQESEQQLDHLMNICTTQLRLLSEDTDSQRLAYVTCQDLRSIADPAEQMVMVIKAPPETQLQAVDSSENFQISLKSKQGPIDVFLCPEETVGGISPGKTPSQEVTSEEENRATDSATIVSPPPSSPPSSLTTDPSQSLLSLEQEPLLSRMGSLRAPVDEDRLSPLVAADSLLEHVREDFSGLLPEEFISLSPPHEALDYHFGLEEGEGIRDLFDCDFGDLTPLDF
Sequence of CCAAT/enhancer-binding protein beta (Homo sapiens) (P17676 whole entry, looked up): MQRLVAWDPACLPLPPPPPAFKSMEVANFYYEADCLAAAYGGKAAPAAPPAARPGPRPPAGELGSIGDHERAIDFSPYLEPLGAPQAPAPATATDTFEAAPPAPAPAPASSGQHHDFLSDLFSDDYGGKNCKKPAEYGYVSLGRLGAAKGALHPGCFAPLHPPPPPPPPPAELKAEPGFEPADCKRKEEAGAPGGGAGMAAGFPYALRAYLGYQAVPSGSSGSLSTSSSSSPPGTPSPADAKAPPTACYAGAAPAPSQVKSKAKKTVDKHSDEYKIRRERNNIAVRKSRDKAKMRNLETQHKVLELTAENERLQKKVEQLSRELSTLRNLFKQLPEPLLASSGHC

The term AC50 denotes the concentration giving half of the maximal activity seen. For `CCCCCCCCCCCCCCO`, the call in experiment [1], in experiment [6], in experiment [10], in [11], in experiment [12] and in experiment [13] was inactive. The result in experiment [16] and in experiment [18] was inactive. In addition, the AC50 is 74.3 µM (active) in [2]; 29.4 µM (active) in experiment [3]; 78 µM (active) in experiment [4]; 114 µM (active) in experiment [5]; 166 µM (active) in [7]; 158 µM (active) in experiment [8]. Besides, the AC50 in [9] is 129 µM (active); in experiment [14], 159 µM (active); in [15], 138 µM (active); in experiment [17], 179 µM (active).

`CCCCN1C(=O)[C@@H]([C@H](O)C2CCCCC2)NC(=O)C12CCN(Cc1ccc(Oc3ccc(C(=O)O)cc3)cc1)CC2`: the compound was called inactive in experiment [1], in experiment [3], in experiment [5], in experiment [6], in experiment [7] and in experiment [8]. For the same compound, the outcome in experiment [9], in experiment [10], in [11], in experiment [12], in [13] and in [14] was inactive. Also, the compound was classed as inactive in experiment [15], in [16] and in experiment [18]. Moreover, the AC50 was 32.9 µM (active) in experiment [2] and 71.5 µM (active) in experiment [4].

With `Cc1nc(-c2ccccn2)ncc1C(=O)Nn1cc(C)c2cc(F)ccc21`, the compound was called inactive in experiment [1], in experiment [2], in [3], in experiment [4], in [6] and in experiment [7]. Moreover, the compound was classed as inactive in experiment [19], in experiment [20], in experiment [9], in [10], in experiment [11] and in experiment [12]. Further, the outcome in experiment [13], in experiment [14], in experiment [15], in [16], in [17] and in [18] was inactive.

Regarding `CCCCC(CC)C(=O)OCCOCCOCCOC(=O)C(CC)CCCC` (centres undefined), the result in experiment [1], in experiment [2], in [3], in experiment [6], in experiment [7] and in [19] was inactive. Besides, the compound was called inactive in experiment [20], in [9], in experiment [10], in experiment [11], in experiment [12] and in experiment [13]. In addition, the result in [14], in experiment [15], in experiment [16] and in [18] was inactive. Also, in experiment [4], the AC50 is 160 µM (active).

For `CCOC(N)=O`, the compound was called inactive in experiment [1], in experiment [2], in experiment [3], in experiment [4], in [6] and in experiment [7]. The compound was classed as inactive in experiment [19], in experiment [9], in experiment [10], in experiment [11], in experiment [12] and in experiment [13]. In addition, the result in experiment [14], in experiment [15], in experiment [16], in experiment [17] and in experiment [18] was inactive.

As to `CCCCCCCCN(C)C`, the compound was classed as inactive in experiment [1], in [2], in [3], in experiment [4], in [6] and in experiment [7]. Moreover, the result in experiment [19], in [20], in experiment [8], in [9], in experiment [10] and in experiment [11] was inactive. Moreover, the result in experiment [12], in experiment [13], in [14], in [15], in experiment [16] and in experiment [17] was inactive. In experiment [18], the compound was called inactive.

As to `OC(Cn1cncn1)(Cn1cncn1)c1ccc(F)cc1F`, the compound was called inactive in experiment [1], in experiment [2], in experiment [3], in [4], in [5] and in experiment [6]. Further, the result in experiment [7], in [8], in experiment [9], in experiment [10], in [11] and in experiment [12] was inactive. Moreover, the compound was called inactive in experiment [13], in [14], in [15], in experiment [16], in experiment [17] and in [18].

Values taken from PubChem BioAssay (EPA / NIEHS).
